Compounds with a hit are over-represented: about 1.6% of the library has one in this group of screens.
KCNQ2 inh: blocks the rat KCNQ2 potassium channel; O88943; B-score at 10 µM; AID 2156; 1.1% of 310,000 active; CHO-K1 KCNQ2, FluxOR thallium flux, 20 min; active compounds read low;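 active = fluorescence ratio B-score at most minus 3 library SDs, with starting brightness B-score within 2 library SDs, cut at about -5.5 in these data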
KCNQ2 pot: KCNQ2 (rat) channel potentiation; O88943; CHO-K1 KCNQ2, FluxOR thallium flux fluorescence; active compounds read high; B-score at 10 µM; 0.54% of 310,000 active; AID 2239;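 active = fluorescence ratio B-score at least 3 SD of library B-scores, with initial fluorescence B-score within 3 of them, cut at about 5.3 in these data; same plate scores as AID 2156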;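 note: B-score of peak minus minimum over baseline fluorescence ratio after K+ and Tl+ stimulus; positive B-score means potentiation of KCNQ2 with more thallium influx and brighter signal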
Numbers stand for hits; i = inactive; nt = no result given.

SMILES	KCNQ2 inh	KCNQ2 pot
Cc1ccc(C)c(CSC2=NCCN2S(=O)(=O)c2ccccc2)c1	-6.3	i
CCC1(CC)Cc2ccccc2-c2nc(-c3ccccc3)oc(=O)c21	i	nt
Brc1ccc(CSc2nnc(-c3ccccn3)n2Cc2ccco2)cc1	i	nt
CC1CCc2sc(C(=O)NC(C)C3CCCO3)cc2C1 (stereo not drawn)	-6.1	i
COc1cc([N+](=O)[O-])ccc1NC(=O)NCC1CCN(Cc2ccc(Cl)cc2)CC1	-6.1	i
N#CCc1nc(-c2cc3ccccc3oc2=O)cs1	i	i
O=C(NCCOc1ccccc1)C1CCC(=O)N(C2CCCCCC2)C1 (stereo not drawn)	i	nt
CCc1ccc(NC(=O)CSCc2nc(N)nc(Nc3ccccc3CC)n2)cc1	i	15
Cc1ccc2c(c1)N(CC(=O)NC1CCCC1)C(=O)c1cccnc1O2	i	i
CC(C)(C)NC(=O)COC(=O)c1ccc(Cl)c(S(N)(=O)=O)c1	i	nt
CC(=O)Nc1cc2nc(C)n(Cc3ccccc3)c2nc1C	i	nt
Cc1ccc(C)n1-c1sc2c(c1C#N)CCCC2	-5.9	i
CCCCCCCC(=O)N/N=C/c1ccc([N+](=O)[O-])o1	i	8.2
Cc1nn(C)c2nc(-c3cccs3)cc(C(F)(F)F)c12	i	nt
O=C(CCNS(=O)(=O)c1ccc(Br)s1)NCc1ccc(F)cc1	i	i
CCOC(=O)C1CCN(Cc2cccc(Oc3ccc(Cl)cc3)c2)CC1	i	nt
CN1/C(=C\C=O)C(C)(C)c2ccccc21	i	i
Cc1cc(F)ccc1S(=O)(=O)NCC(c1cccnc1)N1CCc2ccccc21 (stereo not drawn)	i	nt
CC(=O)N(c1ccccc1C)C1CCCC1	i	i
CCC(NC(=O)N(Cc1ccccc1)Cc1ccc2c(c1)OCO2)(C(F)(F)F)C(F)(F)F	-8.1	i
CSCC[C@H](NC(=O)CC(C)(C)C)c1nc2ccccc2[nH]1	i	nt
O/N=C/c1cc(Br)cc(Br)c1OCc1ccccc1	-5.6	i
COc1cc(CCN2C(=O)c3cccc4cccc(c34)C2=O)c(S(=O)(=O)N2CCCCCC2)cc1OC	i	nt
c1ccc(CO/N=C(\c2ccc(C3CC3)nc2)C2CC2)cc1	-7	i
COc1cccc(-c2c(C(=O)N/N=C(\C)c3ccc(Cl)s3)nnn2-c2nonc2N)c1	i	i
SMILES	KCNQ2 inh	KCNQ2 pot
O=c1cc[nH]c2ccc(OC(F)(F)F)cc12	i	i
Cc1cc(NC(=O)CSc2nnc(CNC(=O)c3ccc(C(C)(C)C)cc3)o2)no1	-6.43	i
COc1ccc(OC)c(S(=O)(=O)NC(N)=NCCc2ccccc2)c1	i	nt
O=C(CCS(=O)(=O)Cc1ccc(Cl)cc1)NCCc1ccccc1	i	i
CN(C)CCCN1C(=O)C2CCc3[nH]c4ccccc4c3C2C1=O (stereo not drawn)	i	nt
CCCc1nc(SCC(=O)N2CCCCCC2)c2c(=O)n(C)c(=O)n(C)c2n1	i	19
CCCn1c2ccccc2c2cnn(CC(=O)NC3CCCCC3)c(=O)c21	i	i
CCOC(=O)C1=C(c2ccccc2)NC(=O)NC1c1cc(Cl)c(O)c(OC)c1 (stereo not drawn)	i	nt
CCN1CCN(c2c(/C=C3\SC(=S)N(Cc4ccco4)C3=O)c(C)c(C#N)c(=O)n2C)CC1	-7.7	i
CC(C(=O)Nc1ccncc1)(c1ccccc1)c1ccccc1	i	nt
c1ccc(N2CCOCC2)c(Nc2nc3ccccc3n3cnnc23)c1	-6.33	i
O=C(Nc1ncccn1)c1cc([N+](=O)[O-])cc([N+](=O)[O-])c1	i	i
O=C(NCc1cccnc1)c1ccc(-c2cc(Cl)ccc2Cl)o1	-6.8	i
CCOc1cc(/C=N/NS(=O)(=O)c2ccccc2)ccc1OS(=O)(=O)c1ccc(C)cc1	i	nt
COc1ccccc1C(CC(=O)Nc1ccc(Cl)cc1)c1ccc(OC(C)C)cc1 (stereo not drawn)	i	nt
CCOc1ccc(S(=O)(=O)N(C)c2ccc(OCC(=O)Nc3nc4ccccc4s3)cc2)cc1	-5.9	i
CCOC(=O)c1cnn(-c2ccccc2)c1-n1cccc1C(=O)C(=O)Nc1ccccc1C(F)(F)F	-7	i
Cn1c(-c2ccc3c(c2)OCO3)cnc1NCc1ccccc1Cl	i	i
Cc1ccccc1-c1nnc(SCC(=O)N(C)c2c(N)n(Cc3ccccc3)c(=O)[nH]c2=O)n1C	i	i
CN1CCN(Cc2c(O)ccc3occ(C(=O)c4ccccc4)c23)CC1	i	i
Cc1ccc(C(=O)c2ccc([N+](=O)[O-])cc2)cc1C	i	5.6
O=S(=O)(c1ccccc1)N1CCC(=NO)CC1	i	i
COc1ccccc1NC(=O)CN1CCN(c2ccccc2OC)CC1	i	i
O=S(=O)(NCCSCc1ccc(Cl)cc1Cl)c1ccc2c(c1)OCCO2	i	nt
COc1cc2c(cc1OC)CN(C(C)C(=O)Nc1ccc(NC(C)=O)cc1)CC2 (stereo not drawn)	i	nt
SMILES	KCNQ2 inh	KCNQ2 pot
Cc1nn(C(C)(C)C)c(OC(=O)c2ccco2)c1Sc1ccccc1	-6.1	i
COC(=O)c1ccc(C(=O)OC)c(NC(=O)COC(=O)C2CCCCC2)c1	i	i
Cc1ccc(S(=O)(=O)N2CCCCC2)c(C)c1NS(C)(=O)=O	i	i
O=c1c(C=NCCN2CCNCC2)c(-c2ccccc2)[nH]n1-c1ccc([N+](=O)[O-])cc1	-7	i
COc1ccccc1C(=O)N/C(=C\c1cn(C)c2ccccc12)C(=O)N1CCOCC1	i	nt
Clc1ccc(CO/N=C/c2c(-c3ccccc3)nc3n2CCS3)c(Cl)c1	i	nt
CC(=O)c1ccc(OCc2cc(C(=O)N3CCN(C4CCCC4)C(=O)C3)no2)cc1	i	nt
Cc1ccc(S(=O)(=O)N2CC=C(C(=O)NCc3ccc(F)cc3)CC2)cc1	i	i
COc1ccccc1C(=O)NC(CCSC)C(=O)N1CCC(Cc2ccccc2)CC1 (stereo not drawn)	-7.15	i
O=C(CN(C(=O)c1csnn1)c1cccc(C(F)(F)F)c1)NC1CCCC1	i	i
CS(=O)(=O)c1ccc(Cl)c(NC(=O)c2cc(=O)[nH]c3ccc(S(=O)(=O)N4CCOCC4)cc23)c1	i	i
O=C(O)/C=C/c1cccc(OCc2ccccc2)c1	i	i
Cc1ccc(NC(=O)C(=O)NNC(=O)c2ccccc2C)cc1Cl	i	12
Cc1ccc(OCC(=O)N(c2ccccn2)C2CCCCC2)c(C)c1	-6.39	i
COCCn1c(SCC(=O)NC2CCCCC2)nnc1-c1ccncc1	i	i
